# Test results from the supplement of paper PMC8728848.
# The sample as a whole holds a higher share of the strongest signals than the screen did.
# B1: EUL D1A second (Oryza sativa) (protein)
# chain: GAATACTIGGVPVHTVRVFSAAGEDYCLTVRNGTACLAPKNPRDDYQHWIKDMRHSNKIRDEEGYPAFALVNKVTGEAIKHSTGQGHPVKLVPYNPEYQDESVLWTESKDVGKGFRCIRMVNNIYLNFDAFHGDKDHGGIHDGTEIVLWKWCEGDNQRWKILPWILEQKLISEEDLNSAVDHHHHHH
# Key:
# Assay in all cases: glycan array binding signal (z-score within array); higher = stronger binding
# Conditions in all cases: glycan notation: IUPAC condensed, linker removed
# [1] = biological target: Fuc(a1-2)Gal(b1-3)GlcNAc(b1-3)Gal(b1-4)Glc
# How it was run: (§1)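 From the Consortium for Functional Glycomics database, 3228 arrays were curated, keeping only those whose protein sequence was available. Binding is given as a within-array Z-score averaged across arrays sharing a protein sequence and across linkers. Negative Z-scores can be read as non-binding.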
# [2] = biological target: Fuc(a1-2)Gal(b1-3)GlcNAc(b1-3)GalNAc
# How it was run: as §1
# [3] = biological target: Fuc(a1-2)Gal(b1-3)[Fuc(a1-4)]GlcNAc(b1-2)Man(a1-3)[Fuc(a1-2)Gal(b1-3)[Fuc(a1-4)]GlcNAc(b1-2)Man(a1-6)]Man(b1-4)GlcNAc(b1-4)[Fuc(a1-6)]GlcNAc(b1-4)[Fuc(a1-6)]GlcNAc
# How it was run: as §1
# [4] = biological target: Fuc(a1-2)Gal(b1-3)[Fuc(a1-4)]GlcNAc(b1-3)[Gal(b1-4)GlcNAc(b1-6)]Gal(b1-4)Glc
# How it was run: as §1
# [5] = biological target: Fuc(a1-2)Gal3S(b1-4)GlcNAc
# How it was run: as §1
# [6] = biological target: Fuc(a1-2)Gal6S(b1-3)GlcNAc6S
# How it was run: as §1
# [7] = biological target: Fuc(a1-2)[GalNAc(a1-3)]Gal
# How it was run: as §1
# [8] = biological target: Fuc(a1-2)[GalNAc(a1-3)]Gal(b1-4)GlcNAc
# How it was run: as §1
# [9] = biological target: Fuc(a1-2)[GalNAc(a1-3)]Gal(b1-4)GlcNAc(b1-3)Gal(b1-4)GlcNAc
# How it was run: as §1
# [10] = biological target: Fuc(a1-2)[GalNAc(a1-4)]Gal(b1-4)GlcNAc
# How it was run: as §1
# [11] = biological target: Fuc(a1-2)[GalNAc(b1-3)]Gal
# How it was run: as §1
# [12] = biological target: Fuc(a1-3)[Gal(b1-4)]GlcNAc(b1-2)Man
# How it was run: as §1
# [13] = biological target: Fuc(a1-3)[Gal(b1-4)]GlcNAc(b1-3)Gal(b1-4)[Fuc(a1-3)]GlcNAc
# How it was run: as §1
# [14] = biological target: Fuc(a1-3)[Gal(b1-4)]GlcNAc(b1-3)GalNAc
# How it was run: as §1
# [15] = biological target: Fuc(a1-3)[Gal(b1-4)]GlcNAc6S
# How it was run: as §1
# Gal(a1-3)GalNAc = biological target: Gal(a1-3)GalNAc
# How it was run: as §1
# Gal(a1-4)GlcNAc = biological target: Gal(a1-4)GlcNAc
# How it was run: as §1
# Gal(b1-3)Gal = biological target: Gal(b1-3)Gal
# How it was run: as §1
# [16] = biological target: Gal(b1-3)GalNAc(b1-3)Gal(a1-4)Gal(b1-4)Glc
# How it was run: as §1
# [17] = biological target: Gal(b1-3)GlcNAc(b1-3)Gal(b1-4)GlcNAc(b1-2)[Gal(b1-3)GlcNAc(b1-3)Gal(b1-4)GlcNAc(b1-6)]Man(a1-6)[Gal(b1-3)GlcNAc(b1-3)Gal(b1-4)GlcNAc(b1-2)Man(a1-3)]Man(b1-4)GlcNAc(b1-4)[Fuc(a1-6)]GlcNAc
# How it was run: as §1
# [18] = biological target: Gal(b1-3)GlcNAc(b1-3)Gal(b1-4)GlcNAc(b1-3)Gal(b1-4)GlcNAc(b1-2)[Gal(b1-3)GlcNAc(b1-3)Gal(b1-4)GlcNAc(b1-3)Gal(b1-4)GlcNAc(b1-6)]Man(a1-6)[Gal(b1-3)GlcNAc(b1-3)Gal(b1-4)GlcNAc(b1-3)Gal(b1-4)GlcNAc(b1-2)Man(a1-3)]Man(b1-4)GlcNAc(b1-4)[Fuc(a1-6)]GlcNAc
# How it was run: as §1
# Gal(b1-4)Gal = biological target: Gal(b1-4)Gal
# How it was run: as §1
# Gal(b1-4)GlcNAc(b1-2)Man = biological target: Gal(b1-4)GlcNAc(b1-2)Man
# How it was run: as §1
# [19] = biological target: Gal(b1-4)GlcNAc(b1-2)Man(a1-3)[Man(a1-6)]Man(b1-4)GlcNAc(b1-4)GlcNAc
# How it was run: as §1
# [20] = biological target: Gal(b1-4)GlcNAc(b1-2)[Gal(b1-4)GlcNAc(b1-4)]Man(a1-3)[GlcNAc(b1-4)][Gal(b1-4)GlcNAc(b1-2)[Gal(b1-4)GlcNAc(b1-6)]Man(a1-6)]Man(b1-4)GlcNAc(b1-4)GlcNAc
# How it was run: as §1
# [21] = biological target: Gal(b1-4)GlcNAc(b1-2)[Gal(b1-4)GlcNAc(b1-6)]Man(a1-6)[GlcNAc(b1-4)][Gal(b1-4)GlcNAc(b1-2)Man(a1-3)]Man(b1-4)GlcNAc(b1-4)GlcNAc
# How it was run: as §1
# [22] = biological target: Gal(b1-4)GlcNAc(b1-3)Gal(b1-3)GlcNAc
# How it was run: as §1
# [23] = biological target: Gal(b1-4)GlcNAc(b1-3)Gal(b1-4)Glc
# How it was run: as §1
# [24] = biological target: Gal(b1-4)GlcNAc(b1-3)Gal(b1-4)GlcNAc
# How it was run: as §1
# [25] = biological target: Gal(b1-4)GlcNAc(b1-3)Gal(b1-4)GlcNAc(b1-2)[Gal(b1-4)GlcNAc(b1-3)Gal(b1-4)GlcNAc(b1-6)]Man(a1-6)[Gal(b1-4)GlcNAc(b1-3)Gal(b1-4)GlcNAc(b1-2)Man(a1-3)]Man(b1-4)GlcNAc(b1-4)[Fuc(a1-6)]GlcNAc
# How it was run: as §1
# [26] = biological target: Gal(b1-4)GlcNAc(b1-3)Gal(b1-4)GlcNAc(b1-3)Gal(b1-4)GlcNAc(b1-3)Gal(b1-4)GlcNAc(b1-3)Gal(b1-4)GlcNAc(b1-3)Gal(b1-4)GlcNAc(b1-2)Man(a1-3)[Gal(b1-4)GlcNAc(b1-3)Gal(b1-4)GlcNAc(b1-3)Gal(b1-4)GlcNAc(b1-3)Gal(b1-4)GlcNAc(b1-3)Gal(b1-4)GlcNAc(b1-3)Gal(b1-4)GlcNAc(b1-2)Man(a1-6)]Man(b1-4)GlcNAc(b1-4)GlcNAc
# How it was run: as §1
# [27] = biological target: Gal(b1-4)GlcNAc(b1-6)Gal(b1-4)GlcNAc
# How it was run: as §1
# [28] = biological target: Gal(b1-4)GlcNAc(b1-6)[Gal(b1-4)GlcNAc(b1-3)]GalNAc
# How it was run: as §1
binder,measurement,setting,value
B1,glycan array binding signal (z-score),[1],-1.01
same,glycan array binding signal (z-score),[2],-0.565
same,glycan array binding signal (z-score),[3],0.045
same,glycan array binding signal (z-score),[4],1.09
same,glycan array binding signal (z-score),[5],0.228
same,glycan array binding signal (z-score),[6],1.43
same,glycan array binding signal (z-score),[7],-0.789
same,glycan array binding signal (z-score),[8],-1.07
same,glycan array binding signal (z-score),[9],-0.086
same,glycan array binding signal (z-score),[10],0.772
same,glycan array binding signal (z-score),[11],-0.072
same,glycan array binding signal (z-score),[12],0.112
same,glycan array binding signal (z-score),[13],-0.106
same,glycan array binding signal (z-score),[14],0.566
same,glycan array binding signal (z-score),[15],-0.105
same,glycan array binding signal (z-score),Gal(a1-3)GalNAc,-1.42
same,glycan array binding signal (z-score),Gal(a1-4)GlcNAc,-1.01
same,glycan array binding signal (z-score),Gal(b1-3)Gal,-0.342
same,glycan array binding signal (z-score),[16],2.08
same,glycan array binding signal (z-score),[17],4.86
same,glycan array binding signal (z-score),[18],4.47
same,glycan array binding signal (z-score),Gal(b1-4)Gal,3.37
same,glycan array binding signal (z-score),Gal(b1-4)GlcNAc(b1-2)Man,1.59
same,glycan array binding signal (z-score),[19],-0.232
same,glycan array binding signal (z-score),[20],-0.986
same,glycan array binding signal (z-score),[21],-0.799
same,glycan array binding signal (z-score),[22],-0.245
same,glycan array binding signal (z-score),[23],-0.283
same,glycan array binding signal (z-score),[24],-0.532
same,glycan array binding signal (z-score),[25],3.31
same,glycan array binding signal (z-score),[26],0.069
same,glycan array binding signal (z-score),[27],-0.144
same,glycan array binding signal (z-score),[28],-0.385
